Inhibition data for 29 compounds are collected here from ChEMBL document CHEMBL1157539, “Thousands of chemical starting points for antimalarial lead identification” (Nature, 2010).

Common to all, as to assay type: functional
Assay [1] deals with Plasmodium falciparum. In words: GSK_TCMDC: Inhibition of Plasmodium falciparum 3D7 in whole red blood cells, using parasite LDH activity as an index of growth. Test compounds present at 2uM.
Assay [2] concerns Plasmodium falciparum. Nature of the assay: GSK_TCMDC: Inhibition of Plasmodium falciparum Dd2 in whole red blood cells, using parasite LDH activity as an index of growth. Test compounds present at 2uM.
In another assay the test system is HepG2. In words: GSK_TCMDC: Percent inhibition of human HepG2 cell line. Test compounds present at 10uM.

In the case of `CCCc1cc(N2CCC(c3ccccc3)(N3CCCCC3)CC2)nc(Nc2ccc(OC)cc2)n1`, the Inhibition (in general, the relative decrease from the control value, in per cent) was found to be 81% in the assay with Plasmodium falciparum [1], 28% with Plasmodium falciparum [2] and 13% in the assay with HepG2.
For `CCNC(=O)Nc1cccc(-c2cccc(-c3nc4cc(C(F)(F)F)ccc4[nH]3)c2)c1`, in that order: 91%, 32% and 50%.
Regarding `COc1ccc2nccc(N(C)CC3(O)CCC(NCc4cc5c(cn4)OCCO5)CC3)c2n1.Cl` (configuration not stated), the Inhibition was 99% with Plasmodium falciparum [1], 14% in the assay on Plasmodium falciparum [2] and 1% with HepG2.
For the compound `O=C(/C=C/c1ccc(Cl)c(Cl)c1)NCCCCCN1CCCC(CCCNC(=O)Nc2ccc(C(F)(F)F)cc2)C1` (configuration not stated), the Inhibition came to 100% with Plasmodium falciparum [1], 48% in the assay with Plasmodium falciparum [2] and 58% in the assay with HepG2.
For `OC(Cn1ccnc1)(c1ccc(Cl)cc1Cl)C1CCCCC1` (configuration not stated), in that order: 98%, 58% and 7%.
Consider `Cl.N#Cc1ccc2c(c1)CCN(CCC1CCC(NC(=O)/C=C/c3cccc4cc[nH]c34)CC1)CC2` (configuration not stated), for which the figures for the Inhibition with Plasmodium falciparum [1], in the assay with Plasmodium falciparum [2] and in the assay on HepG2 were 89%, 29% and 22%, respectively.
For the compound `CCc1ccc(CN2CCCCC(NC(=O)c3cc(-c4ccccc4F)cs3)C2)cc1.O=C(O)C(F)(F)F` (configuration not stated), the Inhibition with Plasmodium falciparum [1] was 87%; in the assay with Plasmodium falciparum [2], 12%; in the assay on HepG2 it was 25%.
With `N#Cc1cccc(C(=O)Nc2cccc(-c3ccc(C(=O)Nc4cccnc4)cc3)c2)c1`, the values for the Inhibition in the assay on Plasmodium falciparum [1], with Plasmodium falciparum [2] and in the assay on HepG2 were 89%, 10% and 39%, respectively.
Taken in the same sequence, the figures for `COc1ccc2nccc([C@@H](O)CN3CCC(NCC(O)Cc4ccccc4)CC3)c2c1.O=C(O)C(=O)O` (some centres not stated) were 98%, 6% and 5%.
Taken in the same sequence, the figures for `CC(=O)N(C)c1cccc(CNc2cc(C)nc(Nc3ccc(C)cc3)n2)c1` were 97%, 21% and 8%.
With `N#Cc1cccc(CN2CCCN(Cc3cccc(C(=O)Nc4ccc(Cl)cc4)c3)CC2)c1.O=C(O)C(F)(F)F`, the Inhibition with Plasmodium falciparum [1] is reported as 82%; in the assay on Plasmodium falciparum [2], 9%; in the assay on HepG2, 46%.
For `COc1cc2c(C3CCN(CC4CCC(NC(=O)/C=C/c5ccc(Cl)c(Cl)c5)CC4)CC3)c[nH]c2cn1` (configuration not stated), in that order: 100%, 100% and 44%.
For the compound `CCOc1cc(CNCCCCCCNCc2cc(OCC)c(OCC)c3ccccc23)c2ccccc2c1OCC.CS(=O)(=O)O`, the values for the Inhibition with Plasmodium falciparum [1], with Plasmodium falciparum [2] and in the assay on HepG2 were 100%, 99% and 100%, respectively.
Consider `CCN(CC)CCCN(C(=O)Nc1c(Cl)cncc1Cl)c1nc(-c2ccc(F)cc2)cs1`, for which the Inhibition in the assay on Plasmodium falciparum [1] was found to be 100%; in the assay with Plasmodium falciparum [2], 93%; in the assay with HepG2, 37%.
As to `CC1CCC(NCc2ccc3c(CNC4CCC(C)CC4)c(O)ccc3c2O)CC1.Cl` (configuration not stated), the Inhibition with Plasmodium falciparum [1] worked out at 100%; in the assay with Plasmodium falciparum [2], 99%; in the assay on HepG2 it was 4%.
Turning to `c1ccc(Oc2ccc(Nc3ccnc4ccc(-c5ccccn5)cc34)cc2)cc1`, the Inhibition with Plasmodium falciparum [1] is on record as 80%; in the assay on Plasmodium falciparum [2], 10%; in the assay on HepG2, 4%.
In the case of `O=C(/C=C/c1ccc(Cl)cc1)NCCCCCN1CCN(C(=O)Nc2ccc(Cl)c(C(F)(F)F)c2)CC1`, the values for the Inhibition in the assay on Plasmodium falciparum [1], in the assay on Plasmodium falciparum [2] and with HepG2 were 94%, 5% and 18%, respectively.
For the compound `CN1CCCN(Cc2cccc(-c3ccc(NC(=O)c4cccc(Cl)c4)cc3)c2)CC1.O=C(O)C(F)(F)F`, the Inhibition came to 90% in the assay on Plasmodium falciparum [1], 10% with Plasmodium falciparum [2] and 34% in the assay with HepG2.
Turning to `O=C(NCCc1cccc(F)c1)c1cc(Br)cc(N2CCN(c3ccncc3)CC2)c1.O=C(O)C(F)(F)F`, the Inhibition stood at 100% in the assay with Plasmodium falciparum [1], 86% with Plasmodium falciparum [2] and 34% in the assay on HepG2.
On to `Cc1c(-c2cccc(NC(=O)C(C)(C)Oc3ccc(Cl)cc3)c2)nc2ncccn12`, for which the Inhibition stood at 98% in the assay on Plasmodium falciparum [1], 95% in the assay on Plasmodium falciparum [2] and 0% in the assay on HepG2.
Turning to `CNC(=O)c1cc(F)c(F)cc1Nc1nc(Nc2cccc(CS(C)(=O)=O)c2)ncc1Cl.O=CO`, the Inhibition with Plasmodium falciparum [1] is 91%; in the assay with Plasmodium falciparum [2] it was 90%; with HepG2 it was 52%.
With `O=C(Nc1cccc(CN2CCCN(Cc3ncc[nH]3)CC2)c1)c1ccc(Cl)c(Cl)c1.O=C(O)C(F)(F)F`, the Inhibition is recorded as 100% in the assay on Plasmodium falciparum [1], 16% in the assay with Plasmodium falciparum [2] and 8% in the assay with HepG2.
For `O=C(Nc1ccc(N2CCCN(Cc3cccc(F)c3)CC2)cc1)c1ccccc1.O=C(O)C(F)(F)F`, in that order: 95%, 95% and 25%.
For `COc1c(C2CCN(CCCCNC(=O)c3cc(-c4ccc(Cl)cc4)oc3C)CC2)ccc2c1CCCC2`, in that order: 97%, 27% and 93%.
Consider `CCCCc1ccc(-c2ccc3[nH]c(C)c(Br)c(=O)c3c2)cc1`, for which the Inhibition came out at 97% with Plasmodium falciparum [1], 97% in the assay with Plasmodium falciparum [2] and 0% in the assay on HepG2.
In the case of `Cc1cc2ccc(/C=C/C(=O)NC3CCC(CCN4CCc5ccc(C#N)cc5CC4)CC3)cc2[nH]1.Cl` (configuration not stated), the Inhibition in the assay on Plasmodium falciparum [1] is listed as 84%; with Plasmodium falciparum [2] it was 56%; in the assay with HepG2 it was 19%.
For `CC(Cc1ccc(NC(=O)c2ccc(NCCc3ccccc3)cc2)cc1)NCCc1cccc(Cl)c1.Cl` (configuration not stated), in that order: 92%, 1% and 25%.
For `Nc1ncc(-c2ccccc2)cc1-c1cccc2ncccc12.O=C(O)C(F)(F)F`, the values for the Inhibition in the assay on Plasmodium falciparum [1], in the assay on Plasmodium falciparum [2] and in the assay on HepG2 were 97%, 99% and 82%, respectively.
For the compound `Clc1ccc2c(NCCc3ccccn3)ccnc2c1`, the Inhibition is listed as 92% with Plasmodium falciparum [1], 72% with Plasmodium falciparum [2] and 13% in the assay with HepG2.
